Rows were chosen to be rich in hits. Some 1.3% of all compounds tested hit in one or more screens of this group.
Gli-Sufu block = Gli-Sufu pathway antagonism; Sufu-KO-LIGHT fibroblasts, Gli luciferase reporter luminescence; actives 0.74% (n = 340,000); inhibition, % at 5 µM;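 active = inhibition above about 55%, limit read from the data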;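 note: 0% = DMSO-treated cells and 100% = wells with medium but no cells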
NR2F2 inh = blocks human COUP-TFII nuclear receptor. HEK293T NGFI-A luciferase reporter, luminescence. actives 0.7% (n = 370,000). inhibition, % at 8.6 µM. AID 686940;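 active = inhibition above a per-plate cutoff, mean inhibition of test wells between control levels plus 3 SD, cut at about 38% in these data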;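 note: cells cotransfected with COUP-TFII expression vector driving the NGFI-A reporter; 0% = median of COUP-TF2 test wells and 100% = reporter-only cells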
NR5A2 inv ag = NR5A2 inverse agonism in reporter assay; O00482; HEK293T StAR-luciferase reporter, LRH-1 transfected, 24 h; actives 0.13% (n = 360,000); inhibition, % at 3.6 µM;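 active = inhibition above the mean inhibition of all tested compounds plus 3 SD, cut at about 73% in these data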;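 note: 0% = DMSO wells and 100% = reporter-only cells lacking LRH-1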
NCOA3 inh = inhibitors of human steroid receptor coactivator 3 (SRC3) | Q9Y6Q9 | HEK293 GAL4-SRC3 luciferase reporter, luminescence | AID 588352 | inhibition, % at 3.6 µM | actives 0.17% (n = 360,000);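 active = inhibition above a per-campaign cutoff, the mean of all compounds plus 3 SD, cut at about 60% in these data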;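 note: 0% = DMSO-treated cells and 100% = gossypol-treated cells at 36 µM; higher means less SRC3-driven luciferase light from the GAL4 reporter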
Target sequence (Q9Y6Q9 whole entry, looked up, the tested form may be a part): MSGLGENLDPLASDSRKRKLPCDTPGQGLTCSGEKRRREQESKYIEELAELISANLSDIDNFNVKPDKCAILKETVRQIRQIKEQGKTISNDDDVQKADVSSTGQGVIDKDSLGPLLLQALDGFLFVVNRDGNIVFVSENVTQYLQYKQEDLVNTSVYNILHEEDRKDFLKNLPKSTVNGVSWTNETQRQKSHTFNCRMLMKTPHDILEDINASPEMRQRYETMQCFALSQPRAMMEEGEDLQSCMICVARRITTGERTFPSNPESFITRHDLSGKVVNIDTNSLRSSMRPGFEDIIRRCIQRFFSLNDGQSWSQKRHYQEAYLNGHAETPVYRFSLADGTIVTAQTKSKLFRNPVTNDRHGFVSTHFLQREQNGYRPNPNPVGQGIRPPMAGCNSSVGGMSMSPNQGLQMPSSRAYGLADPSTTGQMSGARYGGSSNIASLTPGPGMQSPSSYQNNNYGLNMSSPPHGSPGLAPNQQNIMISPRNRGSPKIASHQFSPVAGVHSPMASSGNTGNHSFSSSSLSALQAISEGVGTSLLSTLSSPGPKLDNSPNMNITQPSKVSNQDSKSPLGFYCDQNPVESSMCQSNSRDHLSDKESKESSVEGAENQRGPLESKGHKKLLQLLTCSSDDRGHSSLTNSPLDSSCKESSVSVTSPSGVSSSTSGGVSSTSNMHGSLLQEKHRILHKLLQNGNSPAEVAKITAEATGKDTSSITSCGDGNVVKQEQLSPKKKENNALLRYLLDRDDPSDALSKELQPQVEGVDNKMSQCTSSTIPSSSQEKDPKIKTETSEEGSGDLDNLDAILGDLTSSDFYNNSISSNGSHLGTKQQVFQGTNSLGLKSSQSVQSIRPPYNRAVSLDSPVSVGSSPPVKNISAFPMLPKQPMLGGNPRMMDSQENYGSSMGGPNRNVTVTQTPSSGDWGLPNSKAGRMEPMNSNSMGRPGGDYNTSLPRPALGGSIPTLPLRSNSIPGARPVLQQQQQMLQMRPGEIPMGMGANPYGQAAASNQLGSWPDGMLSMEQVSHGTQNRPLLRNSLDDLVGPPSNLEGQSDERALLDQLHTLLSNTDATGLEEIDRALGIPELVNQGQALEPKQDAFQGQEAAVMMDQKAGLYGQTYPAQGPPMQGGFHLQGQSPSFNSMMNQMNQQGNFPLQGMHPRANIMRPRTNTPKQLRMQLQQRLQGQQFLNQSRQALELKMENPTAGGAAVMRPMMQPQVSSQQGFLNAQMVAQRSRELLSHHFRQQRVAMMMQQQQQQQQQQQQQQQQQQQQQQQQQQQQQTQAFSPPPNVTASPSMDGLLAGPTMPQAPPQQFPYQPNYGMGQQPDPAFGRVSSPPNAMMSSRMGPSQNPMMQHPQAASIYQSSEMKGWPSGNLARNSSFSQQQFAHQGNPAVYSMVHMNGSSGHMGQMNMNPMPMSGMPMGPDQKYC
SRC1 inh = human NCOA1 inhibition | actives 0.12% (n = 360,000) | Q15788 | inhibition, % at 3.6 µM | HEK293 GAL4-SRC1 luciferase reporter, luminescence;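 active = inhibition above the campaign mean plus 3 SD, with each screening campaign given its own cutoff, cut at about 60% in these data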;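 note: 0% = DMSO treated cells and 100% = gossypol at 36 µM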
SRC2 inh = inhibits human steroid receptor coactivator 2; Q15596; HEK293 GAL4-SRC2 luciferase reporter, luminescence; inhibition, % at 9 µM; actives 0.17% (n = 370,000); AID 651957;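 active = inhibition above the mean inhibition of all tested compounds plus 3 SD, set per campaign, cut at about 52% in these data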;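 note: 0% = DMSO treated cells and 100% = cells given Gossypol at 36 µM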
Gal4-VP16 ctr = inhibits VP16 reporter, flagging COUP-TFII antagonist hits; shares compounds with NR2F2 inh; HEK293 Gal4-VP16 luciferase reporter, luminescence; inhibition, % at 8.5 µM; actives 25% (n = 2,500); in the data active = inhibition above about 13%
NR2F2 inh conf = COUP-TFII (NR2F2) inhibition, confirmation assay | shares compounds with NR2F2 inh | HEK293 NGFI-A luciferase reporter, luminescence | inhibition, % at 8.5 µM | actives 45% (n = 2,500) | AID 687008;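 active = mean inhibition over three repeats above a set limit taken from the earlier primary screen, cut at about 38% in these data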;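 note: 100% = cells given the luciferase reporter alone without the COUP-TF2 vector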
* = called active by the depositor; / = not tested or not shown.

SMILES	Gli-Sufu block	NR2F2 inh	NR5A2 inv ag	NCOA3 inh	SRC1 inh	SRC2 inh	Gal4-VP16 ctr	NR2F2 inh conf
CCn1cc(CCCC(=O)NCc2cccc(OC)c2)c2ccccc21	12	38*	-6	5	-37	-16	-5	7
Cc1cc(C)n(-c2ccc(C(=O)Nc3ccc(S(=O)(=O)N(C)C)cc3)cc2)n1	4	32	19	31	18	-11	/	/
C=CCN(Cc1ccc2c(c1)OCO2)C(C#CCCCC)C(C)C (stereo not drawn)	/	-2	/	/	/	/	/	/
COc1ccccc1N1CCN(C(=O)CCC(=O)N2CCN(c3ccc(F)cc3)CC2)CC1	8	40*	1	13	16	14	-4	5
Cc1cccc(OCc2n(CC(=O)OC3CC(C)CCC3C(C)C)c3ccccc3[n+]2C)c1 (stereo not drawn)	46	/	14	26	7	/	/	/
CC(C)Cc1ccc(CN2CCCC(NC(=O)c3ccnn3C)C2)cc1 (stereo not drawn)	41	46*	5	12	-1	23	-7	18
O=C1CCN(S(=O)(=O)c2ccccc2)CCN1CCOCc1ccc(C(F)(F)F)cc1	9	20	6	-3	13	25	/	/
COc1ccccc1-[n+]1c(C)cc(/C=C2\Sc3ccccc3N2C)cc1C	85*	82*	84*	69*	62*	0	-11	89*
COCCN(C(=O)CCC(=O)Nc1nccs1)C(C(=O)NC(C)(C)C)c1ccc(C)cc1 (stereo not drawn)	-9	60*	-25	0	-13	76*	-1	-5
COc1cc(C)c(Br)cc1S(=O)(=O)NCc1ccncc1	33	57*	43	33	19	17	0	31
CC(C)CN1C(=O)C[C@@]2(C(=O)N(C)c3ccc(NS(=O)(=O)c4ccc(F)cc4)cc32)C1c1ccccc1 (stereo partly drawn)	/	-25	/	/	/	7	/	/
Nc1nnc(-c2cc3ccccc3oc2=O)s1	-29	-26	-82	-48	-66	-50	/	/
Brc1ccccc1Cn1nnc(-c2ccc(N3CCOCC3)cc2)n1	/	-12	/	/	/	-27	/	/
CCCNc1nc2c(c(=O)n(C)c(=O)n2C)n1CCc1ccccc1	32	19	14	5	13	-1	/	/
Cc1cc(C)c(NS(=O)(=O)c2cccc3cccnc23)c(C)c1	6	7	-4	10	-12	-12	/	/
CC(=O)c1cc(-c2ccccc2)n(CC(=O)NCc2ccccc2Cl)c1C	/	-7	/	/	/	-6	/	/
Cc1c(NC(=O)COC(=O)C23CC4CC(CC(O)(C4)C2)C3)c(=O)n(-c2ccccc2)n1C	-14	45*	3	13	-4	41	-8	5
COc1ccccc1NC(=O)c1cccc(S(=O)(=O)N2CCN(c3ccccc3)CC2)c1	8	42*	5	-43	5	16	-5	6
Cc1nc2ccccn2c1-c1ccnn1S(=O)(=O)c1ccc(F)cc1	7	49*	17	34	2	24	-2	11
O=S(=O)(c1ccccc1)n1c(CN2CCOCC2)nc2ccccc21	/	-2	/	/	/	-6	/	/
CC(C)c1ccc(/C=C2\SC(=S)N(CCC(=O)N3CCCCC3CCO)C2=O)cc1 (stereo not drawn)	20	41*	-5	42	26	48	-30	10
COc1cccc(OCC(C)CN2CCC(C(O)(c3ccccc3)c3ccccc3)CC2)c1 (stereo not drawn)	/	9	/	/	/	13	/	/
Cc1cc(C(=O)N2CCN(c3ccccc3)CC2)no1	21	/	18	5	7	/	/	/
Cc1cc(C(F)(F)F)c(C#N)c(SCC(=O)Nc2nc3ccccc3s2)n1	16	56*	32	41	20	10	21*	57*
COc1cccc(CNc2nc3cc(-c4cnn(Cc5ccccc5)c4)sc3c(=O)n2C)c1	/	79*	44	34	14	-7	17*	54*
SMILES	Gli-Sufu block	NR2F2 inh	NR5A2 inv ag	NCOA3 inh	SRC1 inh	SRC2 inh	Gal4-VP16 ctr	NR2F2 inh conf
CC(C)[C@H]1/C(=C/C2CC2)N2C(=O)C[C@@H](c3ccccc3)N=C2N1Cc1ccc2c(c1)OCO2	/	7	/	/	/	-11	/	/
CCCCN1C[C@@H]2CSCCS(=O)(=O)N2C1=O	/	-13	/	/	/	-32	/	/
CC(=O)N[C@H]1C[C@@H]2O[C@H](CO)CC[C@@H]2O[C@@H]1CCc1ccc(-c2ccc(F)cc2)cc1	/	1	/	/	/	-4	/	/
C=CCC1(CC=C)CCCN1C(=O)c1cc(COc2ccc(C)nc2)on1	77*	57*	21	2	-10	-8	-47	55*
OC[C@@H]1CN(Cc2ccccc2)C[C@H](n2cnc3c(NCc4ccc(F)cc4)ncnc32)O1	/	-13	-7	-15	-68	-17	/	/
O=C(O)CC(SCC(=O)Nc1ccc(Cl)c(S(=O)(=O)N2CCOCC2)c1)C(=O)O (stereo not drawn)	-1	-7	3	4	0	17	/	/
COC(=O)C(C)Sc1nc2c(cnn2-c2ccccc2)c(=O)[nH]1 (stereo not drawn)	2	14	16	15	9	-12	/	/
Cc1sc(NC(=O)c2ccco2)c(C(c2cccnc2)N2CCC(C)CC2)c1C (stereo not drawn)	11	51*	29	27	31	10	2	49*
O=C(Nc1ccc(Cc2ccncc2)cc1)c1ccc(S(=O)(=O)N2CCOCC2)cc1	21	41*	25	26	24	9	3	28
COc1ccc2c(c1)/C(=C\c1cccc(/C=C3/C(=O)Nc4ccc(OC)cc43)n1)C(=O)N2	8	70*	22	19	3	55*	75*	95*
O=C(c1cc(Br)cc(Br)c1)N1CCC(Oc2cccnc2)CC1	/	10	/	/	/	-10	/	/
O=C(c1ccncc1)c1ccc(N2CCN(C3CC(=O)N(Cc4cccs4)C3=O)CC2)cc1 (stereo not drawn)	-2	38*	14	1	14	28	3	23
COC(=O)c1cnn(-c2ccc(F)cc2F)c1/C=N/NC(=S)Nc1ccccc1	/	48*	/	/	/	/	-8	10
COc1ccc(-c2cn3c(C)c(C(=O)Nc4ccncc4)sc3n2)cc1	13	47*	-4	15	3	16	-31	7
Cc1ccc(C)c(-c2nc3cc(N)ccc3o2)c1	12	42*	-17	-8	-14	55*	1	-18
Cn1c(Cc2ccccc2)[n+](C)c2ccccc21	3	4	11	4	-46	6	/	/
COC(=O)C[C@H]1CC[C@H]2[C@H](COc3ccc(NC(=O)c4cccs4)cc3C(=O)N2C)O1	/	1	/	/	/	15	/	/

High-throughput results as filed in PubChem.
